Mtb betalactam: beta-lactam sensitization of Mtb H37Rv | M. tuberculosis H37Rv growth with meropenem, percent inhibition | inhibition, % at 25 µM | actives 0.27% (n = 330,000); call rule not given here;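 also: growth measured after seven days incubation then overnight dye step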
FBA Mtb inh: inhibitors of M. tuberculosis fructose-bisphosphate aldolase; inhibition, % at 1 µM; P9WQA3; actives 2.3% (n = 360,000); purified M. tuberculosis FBA, fluorescence read-out; in the data active = inhibition above about 27%
Target sequence (P9WQA3 whole entry, looked up): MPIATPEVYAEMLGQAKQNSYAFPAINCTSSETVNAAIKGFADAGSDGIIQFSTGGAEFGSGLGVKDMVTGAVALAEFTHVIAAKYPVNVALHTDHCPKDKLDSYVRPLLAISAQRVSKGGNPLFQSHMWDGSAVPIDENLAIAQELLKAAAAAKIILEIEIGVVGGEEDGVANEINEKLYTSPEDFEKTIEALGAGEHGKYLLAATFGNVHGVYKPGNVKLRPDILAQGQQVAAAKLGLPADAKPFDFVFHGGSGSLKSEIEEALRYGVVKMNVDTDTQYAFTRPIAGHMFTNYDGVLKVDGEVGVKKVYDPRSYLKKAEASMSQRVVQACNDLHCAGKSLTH
MazF activator: activators of E. coli MazEF toxin-antitoxin RNase; P0AE70; activation, % at 20 µM; actives 0.32% (n = 350,000); FAM/BHQ RNA-DNA oligo cleavage fluorescence, 5 h; in the data active = activation above about 50%
Target sequence (P0AE70 whole entry, looked up): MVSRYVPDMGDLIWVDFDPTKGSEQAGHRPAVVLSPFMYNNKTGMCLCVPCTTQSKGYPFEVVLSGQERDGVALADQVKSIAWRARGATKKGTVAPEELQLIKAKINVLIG
GDH-TPI counter-1: counter-screen for M. tuberculosis FBA inhibitors: GDH-TPI coupled enzymes; GDH-TPI coupled enzyme counterscreen, NADH absorbance; inhibition, % at 4.8 µM; actives 1.2% (n = 360,000)
CCHFV vOTU inh: blocks the CCHF virus ovarian tumor domain protease | CCHFV vOTU protease, Pep-AMC fluorescence | inhibition, % at 11.5 µM | actives 0.55% (n = 370,000)
Mtb FBA confirm: Mtb FBA inhibition, confirmed | AID 651616 | actives 78% (n = 5,600) | purified M. tuberculosis FBA, fluorescence read-out | inhibition, % at 1 µM | shares compounds with FBA Mtb inh; in the data active = inhibition above about 27%
GDH-TPI counter-2: inhibits GDH-TPI coupling enzymes, flagging Mtb FBA hits; shares compounds with FBA Mtb inh; inhibition, % at 1 µM; GDH-TPI coupled enzyme counterscreen, fluorescence; actives 81% (n = 5,600); in the data active = inhibition above about 10%
GDH-TPI DR: counter-screen for M. tuberculosis FBA inhibitors: GDH-TPI dose response; shares compounds with FBA Mtb inh; GDH-TPI coupled enzyme assay, fluorescence, artifact counterscreen; IC50, µM; actives 79% (n = 170); call rule not given here
Numbers stand for hits; – = inactive; · = no result shown; + = active, no number. Shown are actives, neighbours in structure and some others; about 4% of the full set was active somewhere. Rule as the data show it, unless noted: active = inhibition above about 30%; inactive = the rest.

SMILES	Mtb betalactam	FBA Mtb inh	MazF activator	GDH-TPI counter-1	CCHFV vOTU inh	Mtb FBA confirm	GDH-TPI counter-2	others
CCCCOC(=O)c1ccccc1C(=O)OCCCC	–	–	–	–	–	·	·
CCCCNc1ncnc2sc3c(c12)CCN(CCC)C3	–	34	–	–	–	99	89
Cc1ccc(S(=O)(=O)c2cc3ccccc3nc2N)cc1	–	36.4	–	–	–	+	193.3
COc1ccc(N2CCN(CCCNC(=O)Cc3ccc(C(F)(F)F)cc3)CC2)cc1	·	·	·	·	–	·	·
NCCNc1ccc(C(=O)N2c3ccccc3Sc3ccccc32)cc1[N+](=O)[O-]	–	–	–	–	–	·	·
C=CCc1cc(/C=C2/NC(=S)NC2=O)cc(OC)c1O	–	–	–	–	–	·	·
CCCCNc1c(-c2ccc(Sc3ccc(OC)cc3)cc2)nc2cc(C)ccn12	–	53	–	–	–	54	60
COc1cc(NCCCCCCCN)c2ncccc2c1	–	–	–	–	·	·	·
CC(C)C[C@H]1COc2cc(Br)ccc2S(=O)(=O)N1Cc1cn(Cc2ccc(F)cc2)nn1	·	·	·	·	–	·	·
CS(=O)(=O)N(Cc1ccc(Cl)cc1)c1ccc(C(=O)NCC2CCCO2)cc1 (stereo not given)	–	–	–	–	–	·	·
CCC(C(=O)Nc1ccccc1N1CCCC1)c1ccccc1F (stereo not given)	·	·	·	·	–	·	·
COc1ccc2c(c1)c(=O)oc1c(C)c(OCc3cc(C(=O)O)oc3C)ccc12	–	43	–	–	–	–	–
CC(C)Oc1ccc(CNC(=O)CCCN2C(=O)C(c3ccccc3)Oc3cccnc32)cc1 (stereo not given)	–	–	–	–	–	·	·
O=C(N/N=C/C=C/c1cccc([N+](=O)[O-])c1)c1ccncc1	–	–	–	–	–	·	·
O=C1c2ccccc2C(=O)N1CCC#Cc1ccc2cc(CCO)oc(=O)c2c1	–	–	–	–	–	·	·
COc1ccccc1N1CCN(C(=O)c2cc3c(C)nn(-c4ccccc4)c3s2)CC1	·	·	·	·	–	·	·
C[C@H](O)[C@@H]1C(=O)N2CCc3c([nH]c4ccccc34)[C@@H]2C[C@@H]1N(C)S(=O)(=O)c1ccccc1	·	71.9	–	–	–	+	+
Cc1cc(Nc2ccc3c(c2)OCCO3)c2ccccc2n1	–	–	–	–	–	·	·
CCCCNc1c(-c2ccc(OC)c(SC3CCCCC3)c2)nc2ccc(C)cn12	–	36	–	–	–	+	161
CNc1cccc(-c2ccc(N3CCN(C)CC3)nc2)n1	·	53.8	·	–	–	–	–	GDH-TPI DR=3.46
O=C(O)CN1C(=O)/C(=C/c2cccc(Cl)c2)Oc2ccccc21	–	67.2	–	–	–	+	+
Cn1cc(-c2ccc(Cl)cc2)cc(C#N)c1=O	–	56	–	–	–	–	17
COCCn1cc(C(=O)N2CCN(C)CC2)c2c3ccccc3n(C)c2c1=O	–	42	–	–	–	106	62
CC[C@@]1(c2cccc(Cl)c2)C(=O)N(C(=O)OC(C)C)N1C(=O)OC(C)C	·	·	·	·	–	·	·
CCN(CCCNC(=O)c1cc2c(-c3cccc(OC)c3)nn(C)c2s1)Cc1ccccc1	–	53	–	–	–	39	43
SMILES	Mtb betalactam	FBA Mtb inh	MazF activator	GDH-TPI counter-1	CCHFV vOTU inh	Mtb FBA confirm	GDH-TPI counter-2	others
CN(Cc1cn(-c2ccccc2)nc1-c1cc2ccccc2o1)C(=O)CCC(=O)O	–	45.5	–	–	–	–	–
COc1ccc(-c2cccc3c4c([nH]c23)[C@@H]2C[C@H]3[C@@H](C(=O)N2CC4)[C@H](C)ON3C)cc1	·	·	·	·	–	·	·
CCOC(=O)CC[C@H]1CC[C@]2(CCCN(C(=O)C3CCCC3)C2)O1	·	·	·	·	–	·	·
C=CCNC(=O)/C(C#N)=C/c1c(N2CCN(c3cccc(Cl)c3)CC2)nc2c(C)cccn2c1=O	–	62	–	–	–	199	172
O=C(NCc1ccccc1)[C@@H]1CCCN1C(=O)[C@H]1CCCN1C(=O)c1ccccc1F	·	·	·	·	–	·	·
N#Cc1ccc(-c2ccc(OCC3CNC(=O)O3)cc2)cc1 (stereo not given)	–	44	–	–	–	+	+
C=CCn1c(-c2ccc(N)cc2)nc2ccccc21	–	92	–	–	–	–	–
O=C1N=C(N2CCN(Cc3ccccc3)CC2)S/C1=C/c1cccs1	–	–	–	–	–	·	·
CCn1c(-c2ccc(N)cc2)nc2ccccc21	–	83	–	–	–	102	78
COc1ccc2cc(C(=O)NCc3ccccc3CN3CCCC3)ccc2c1	–	33.5	–	–	–	114.7	104.2
COc1ccc(-c2nc3ccc(C)cn3c2Cc2ccsc2)cc1OC	·	52.4	·	·	–	116.2	72.7
CCOC(=O)Cc1cc(=O)[nH]c(Nc2nc3ccccc3o2)n1	–	–	–	–	–	·	·
Clc1ccc(CNc2cnccn2)cc1Cl	–	61	–	–	–	–	–
CC(=O)Nc1c(-c2ccc(C)cc2)nc2ncccn12	·	·	·	·	–	·	·
Cc1cc(OCC(=O)NCCCn2ccnc2)c2c(C)cc(=O)oc2c1	–	77.6	–	–	–	108.1	73.6
COCCNC(=O)/C(C#N)=C/c1c(N2CCN(c3cccc(Cl)c3)CC2)nc2c(C)cccn2c1=O	–	69	–	–	–	165	124
CN(C)CCNC(=O)c1ccc2c(c1)N(Cc1ccc(F)cc1)CCS2	–	86.7	–	–	–	–	–
CCOc1ccccc1CNS(=O)(=O)c1ccc(-c2cnc(C3CC3)o2)cc1	–	–	–	–	–	·	·
CCOC(=O)CC1(C)NC(=O)c2c(C)sc(C(=O)OCC)c2N1 (stereo not given)	–	55	–	–	–	–	–
CC1CCN(c2ccc(C(=O)O)cc2NS(=O)(=O)c2ccc(C(C)(C)C)cc2)CC1	·	·	·	·	–	·	·
COC(=O)c1cc(C)nc2c1c(C)nn2-c1ccccc1	–	–	–	–	–	·	·
O=[N+]([O-])c1cc(-c2ccccc2)cc([N+](=O)[O-])c1O	·	–	–	–	–	·	·
O=C(/C=C/c1cn(-c2ccccc2)nc1-c1ccc2c(c1)OCCO2)NCCO	–	–	–	–	–	·	·
O=C(c1ccc(F)cc1Cl)N1CCCC(c2nc(-c3cccs3)no2)C1 (stereo not given)	·	·	·	·	–	·	·
CCCC(C(=O)Nc1ccc2c(C)cc(=O)oc2c1)c1ccccc1 (stereo not given)	–	27.9	–	–	–	–	–	GDH-TPI DR=2.81
Cc1nc2cc(-c3cccs3)[nH]n2c(=O)c1C	–	45.9	–	–	·	–	–	GDH-TPI DR=5.65
COc1ccc(-c2cc(-c3ccccc3)c(C#N)c(SCC(=O)O)n2)cc1	–	47	–	–	–	–	–	GDH-TPI DR=2.5

From PubChem BioAssay
